Reference: the supplement of paper PMC10849652
The full data set covers some 7,900 targets. This sample favours those with a hit. About 0.6% of all pairs of compound and target were hits. Values without a mark were called inactive.

Assays:
Experiment in all cases: log2 fold change, soluble protein after heating vs DMSO (PISA); higher = thermal stabilisation; K562 cells, 10 uM, 30 min; active = over 0.2 and 3.5 SD of the protein, either way, in both replicates (recomputed)
[1] = target: ZER1 (UniProt Q7Z7L7)
Outline: (§1)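 K562 cells at 2×10^6 cells/mL were given 10 μM compound for 30 min. Aliquots then went through 3 min of heating across 48°C-58°C, were pooled, and were extracted in PBS with 0.5% NP-40 at 4°C, and the supernatant after 21,000xg for 90 min was quantified by TMTpro 16plex LC-MS/MS with channel sums equalised. Thermal stability relative to control samples, from duplicates, is given as log2 fold change.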

[2] = target: ZFAND5 (UniProt O76080)
Chain of ZFAND5 (O76080 whole entry, looked up): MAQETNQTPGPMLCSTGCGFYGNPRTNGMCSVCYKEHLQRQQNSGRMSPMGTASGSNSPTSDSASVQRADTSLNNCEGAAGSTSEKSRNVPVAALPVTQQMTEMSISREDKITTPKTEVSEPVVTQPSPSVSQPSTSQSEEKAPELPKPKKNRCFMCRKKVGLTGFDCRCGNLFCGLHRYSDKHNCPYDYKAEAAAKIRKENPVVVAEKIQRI
Outline: as §1

[3] = target: ZFAND6 (UniProt Q6FIF0)
Chain of ZFAND6 (Q6FIF0 whole entry, looked up): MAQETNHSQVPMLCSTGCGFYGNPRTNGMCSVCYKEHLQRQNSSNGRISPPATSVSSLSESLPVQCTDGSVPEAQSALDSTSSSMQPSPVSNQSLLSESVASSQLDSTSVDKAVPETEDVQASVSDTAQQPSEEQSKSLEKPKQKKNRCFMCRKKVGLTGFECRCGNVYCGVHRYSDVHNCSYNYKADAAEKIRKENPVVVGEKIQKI
Outline: as §1

[4] = target: ZFP91 (UniProt Q96JP5)
Chain of ZFP91 (Q96JP5 whole entry, looked up): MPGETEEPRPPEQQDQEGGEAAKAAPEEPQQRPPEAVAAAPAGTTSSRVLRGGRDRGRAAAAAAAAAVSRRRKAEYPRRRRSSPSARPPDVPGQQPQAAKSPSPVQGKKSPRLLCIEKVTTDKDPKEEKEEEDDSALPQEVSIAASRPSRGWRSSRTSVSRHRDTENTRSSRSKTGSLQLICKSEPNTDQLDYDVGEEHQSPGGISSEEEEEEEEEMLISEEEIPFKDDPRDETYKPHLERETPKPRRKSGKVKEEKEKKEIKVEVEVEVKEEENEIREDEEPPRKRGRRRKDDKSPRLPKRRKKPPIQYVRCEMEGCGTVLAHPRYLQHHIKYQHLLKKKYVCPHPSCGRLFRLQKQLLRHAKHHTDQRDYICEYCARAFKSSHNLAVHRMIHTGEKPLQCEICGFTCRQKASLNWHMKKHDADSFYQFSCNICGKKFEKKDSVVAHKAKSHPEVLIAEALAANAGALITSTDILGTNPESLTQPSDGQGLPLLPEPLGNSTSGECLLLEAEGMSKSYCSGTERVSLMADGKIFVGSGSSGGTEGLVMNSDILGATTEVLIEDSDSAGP
Outline: as §1

[5] = target: ZFPL1 (UniProt O95159)
Chain of ZFPL1 (O95159 whole entry, looked up): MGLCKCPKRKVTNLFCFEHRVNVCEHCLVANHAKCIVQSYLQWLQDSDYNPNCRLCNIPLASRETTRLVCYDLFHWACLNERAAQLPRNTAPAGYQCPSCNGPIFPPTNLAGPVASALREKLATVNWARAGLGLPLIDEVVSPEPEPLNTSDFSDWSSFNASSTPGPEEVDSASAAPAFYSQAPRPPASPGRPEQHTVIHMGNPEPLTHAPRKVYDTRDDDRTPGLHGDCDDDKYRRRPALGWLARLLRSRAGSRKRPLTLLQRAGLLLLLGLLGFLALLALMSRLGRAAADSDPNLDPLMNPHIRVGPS
Outline: as §1

[6] = target: ZMAT2 (UniProt Q96NC0)
Outline: as §1

[7] = target: ZMYM1 (UniProt Q5SVZ6)
Outline: as §1

[8] = target: ZMYM3 (UniProt Q14202)
Chain of ZMYM3 (Q14202 whole entry, looked up): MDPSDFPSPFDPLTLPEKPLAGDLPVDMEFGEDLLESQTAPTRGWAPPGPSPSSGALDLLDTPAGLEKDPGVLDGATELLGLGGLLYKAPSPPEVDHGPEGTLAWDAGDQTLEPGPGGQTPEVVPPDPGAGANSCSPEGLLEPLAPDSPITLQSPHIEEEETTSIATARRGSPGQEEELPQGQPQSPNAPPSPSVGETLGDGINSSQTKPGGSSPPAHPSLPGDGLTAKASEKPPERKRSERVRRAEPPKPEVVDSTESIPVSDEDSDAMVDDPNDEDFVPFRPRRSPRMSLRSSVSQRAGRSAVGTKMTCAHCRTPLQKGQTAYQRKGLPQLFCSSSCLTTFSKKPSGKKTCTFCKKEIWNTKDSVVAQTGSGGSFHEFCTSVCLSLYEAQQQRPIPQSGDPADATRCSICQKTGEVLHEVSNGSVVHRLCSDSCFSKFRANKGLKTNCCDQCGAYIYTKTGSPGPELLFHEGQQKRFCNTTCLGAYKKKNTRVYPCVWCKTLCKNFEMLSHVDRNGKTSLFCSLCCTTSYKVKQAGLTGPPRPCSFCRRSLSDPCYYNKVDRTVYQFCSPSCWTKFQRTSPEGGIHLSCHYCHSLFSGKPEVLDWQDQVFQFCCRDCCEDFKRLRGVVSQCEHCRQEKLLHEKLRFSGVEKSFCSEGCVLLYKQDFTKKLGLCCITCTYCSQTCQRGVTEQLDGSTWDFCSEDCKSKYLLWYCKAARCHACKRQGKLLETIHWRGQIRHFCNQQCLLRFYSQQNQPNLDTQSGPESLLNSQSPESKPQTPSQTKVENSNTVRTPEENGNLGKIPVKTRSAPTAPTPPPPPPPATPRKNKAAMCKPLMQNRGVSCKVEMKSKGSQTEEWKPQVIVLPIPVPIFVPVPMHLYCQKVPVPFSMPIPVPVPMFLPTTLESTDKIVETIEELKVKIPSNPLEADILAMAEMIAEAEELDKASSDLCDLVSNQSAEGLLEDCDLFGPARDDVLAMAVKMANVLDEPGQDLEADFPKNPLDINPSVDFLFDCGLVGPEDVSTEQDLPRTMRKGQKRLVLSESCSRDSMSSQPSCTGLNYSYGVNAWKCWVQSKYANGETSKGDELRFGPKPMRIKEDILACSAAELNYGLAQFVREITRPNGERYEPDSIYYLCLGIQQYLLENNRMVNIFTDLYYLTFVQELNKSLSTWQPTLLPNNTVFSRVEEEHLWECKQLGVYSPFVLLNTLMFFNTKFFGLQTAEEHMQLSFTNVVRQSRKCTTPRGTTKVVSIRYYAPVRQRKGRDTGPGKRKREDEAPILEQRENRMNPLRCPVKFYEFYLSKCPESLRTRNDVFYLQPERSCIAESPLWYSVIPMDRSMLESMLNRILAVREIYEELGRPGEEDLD
Outline: as §1

[9] = target: ZNF143 (UniProt P52747)
Outline: as §1

[10] = target: ZNF217 (UniProt O75362)
Outline: as §1

[11] = target: ZNF277 (UniProt Q9NRM2)
Chain of ZNF277 (Q9NRM2 whole entry, looked up): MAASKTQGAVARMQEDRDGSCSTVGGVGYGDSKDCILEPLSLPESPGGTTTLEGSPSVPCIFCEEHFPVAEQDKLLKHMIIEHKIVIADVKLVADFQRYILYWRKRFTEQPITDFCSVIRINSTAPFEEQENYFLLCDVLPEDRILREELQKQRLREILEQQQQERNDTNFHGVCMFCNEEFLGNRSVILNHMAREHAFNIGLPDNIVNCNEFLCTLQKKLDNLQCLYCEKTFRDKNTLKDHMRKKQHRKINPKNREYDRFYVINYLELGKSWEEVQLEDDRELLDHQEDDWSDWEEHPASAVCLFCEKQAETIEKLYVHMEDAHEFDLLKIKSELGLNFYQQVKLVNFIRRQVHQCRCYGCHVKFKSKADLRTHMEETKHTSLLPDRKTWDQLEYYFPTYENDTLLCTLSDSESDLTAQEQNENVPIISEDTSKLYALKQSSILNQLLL
Outline: as §1

[12] = target: ZNF511 isoform 1 (UniProt Q8NB15)
Chain of ZNF511 isoform 1 (Q8NB15 whole entry, looked up, canonical isoform): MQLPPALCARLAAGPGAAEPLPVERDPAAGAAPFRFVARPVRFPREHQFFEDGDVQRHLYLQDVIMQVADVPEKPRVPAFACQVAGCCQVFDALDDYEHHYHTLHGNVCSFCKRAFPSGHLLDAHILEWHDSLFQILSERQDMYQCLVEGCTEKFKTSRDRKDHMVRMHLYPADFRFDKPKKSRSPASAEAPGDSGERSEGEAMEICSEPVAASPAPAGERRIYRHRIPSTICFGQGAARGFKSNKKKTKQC
Outline: as §1

[13] = target: ZNF579 (UniProt Q8NAF0)
Chain of ZNF579 (Q8NAF0 whole entry, looked up): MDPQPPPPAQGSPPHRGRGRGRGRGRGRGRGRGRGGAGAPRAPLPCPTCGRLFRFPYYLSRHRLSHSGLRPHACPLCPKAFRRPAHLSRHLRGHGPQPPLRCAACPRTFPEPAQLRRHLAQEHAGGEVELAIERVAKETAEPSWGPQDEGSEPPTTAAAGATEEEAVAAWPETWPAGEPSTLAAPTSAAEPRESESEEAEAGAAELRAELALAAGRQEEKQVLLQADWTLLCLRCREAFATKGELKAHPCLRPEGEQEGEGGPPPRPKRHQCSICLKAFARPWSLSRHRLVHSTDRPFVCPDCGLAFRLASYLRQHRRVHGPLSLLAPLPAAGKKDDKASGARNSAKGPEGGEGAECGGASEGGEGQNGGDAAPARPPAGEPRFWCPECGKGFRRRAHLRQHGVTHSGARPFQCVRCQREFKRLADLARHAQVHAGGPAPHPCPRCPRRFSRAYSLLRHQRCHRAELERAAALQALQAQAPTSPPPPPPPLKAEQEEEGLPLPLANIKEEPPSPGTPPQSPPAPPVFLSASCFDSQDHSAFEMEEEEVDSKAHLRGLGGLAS
Outline: as §1

[14] = target: ZNF580 (UniProt Q9UK33)
Chain of ZNF580 (Q9UK33 whole entry, looked up): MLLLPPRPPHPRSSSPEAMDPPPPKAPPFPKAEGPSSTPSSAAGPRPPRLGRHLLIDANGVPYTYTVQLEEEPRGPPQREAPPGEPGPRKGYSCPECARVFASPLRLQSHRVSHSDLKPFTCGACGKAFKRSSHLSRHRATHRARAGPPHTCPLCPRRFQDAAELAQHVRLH
Outline: as §1

[15] = target: ZNF609 (UniProt O15014)
Outline: as §1

[16] = target: ZNF622 (UniProt Q969S3)
Chain of ZNF622 (Q969S3 whole entry, looked up): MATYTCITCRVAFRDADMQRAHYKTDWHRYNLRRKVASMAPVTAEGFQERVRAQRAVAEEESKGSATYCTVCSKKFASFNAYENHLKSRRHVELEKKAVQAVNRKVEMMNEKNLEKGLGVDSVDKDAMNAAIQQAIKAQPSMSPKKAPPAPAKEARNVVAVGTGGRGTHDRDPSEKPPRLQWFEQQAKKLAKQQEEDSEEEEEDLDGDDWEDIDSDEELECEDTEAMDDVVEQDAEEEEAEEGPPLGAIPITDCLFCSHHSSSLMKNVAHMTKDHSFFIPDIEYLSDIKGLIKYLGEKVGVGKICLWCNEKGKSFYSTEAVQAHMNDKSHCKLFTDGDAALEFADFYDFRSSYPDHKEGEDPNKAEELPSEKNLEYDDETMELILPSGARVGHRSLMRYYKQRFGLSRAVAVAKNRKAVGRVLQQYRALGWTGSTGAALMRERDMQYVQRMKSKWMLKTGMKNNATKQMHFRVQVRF
Outline: as §1

[17] = target: ZRANB2 (UniProt O95218)
Chain of ZRANB2 (O95218 whole entry, looked up): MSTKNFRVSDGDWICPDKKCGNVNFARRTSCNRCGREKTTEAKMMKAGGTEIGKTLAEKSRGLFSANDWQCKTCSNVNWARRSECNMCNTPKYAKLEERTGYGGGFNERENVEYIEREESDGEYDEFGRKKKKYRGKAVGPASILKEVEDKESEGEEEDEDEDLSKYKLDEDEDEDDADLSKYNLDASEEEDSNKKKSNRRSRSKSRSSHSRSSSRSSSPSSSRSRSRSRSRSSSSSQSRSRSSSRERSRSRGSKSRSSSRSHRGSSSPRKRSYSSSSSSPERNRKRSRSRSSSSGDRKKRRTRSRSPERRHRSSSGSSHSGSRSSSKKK
Outline: as §1

[18] = target: ZEB2 (UniProt O60315)
Outline: as §1

[19] = target: ZNF239 (UniProt Q16600)
Outline: as §1

[20] = target: ZNF512 (UniProt Q96ME7)
Outline: as §1

Structure (SMILES) | log2 fold change [1] | log2 fold change [2] | log2 fold change [3] | log2 fold change [4] | log2 fold change [5] | log2 fold change [6] | log2 fold change [7] | log2 fold change [8] | log2 fold change [9] | log2 fold change [10] | log2 fold change [11] | log2 fold change [12] | log2 fold change [13] | log2 fold change [14] | log2 fold change [15] | log2 fold change [16] | log2 fold change [17] | log2 fold change [18] | log2 fold change [19] | log2 fold change [20]
COC(=O)N[C@@H](C)CNc1nccc(-c2cn(C(C)C)nc2-c2cc(Cl)cc(NS(C)(=O)=O)c2F)n1 [encorafenib] | 0.01 | -0.047 | -0.019 | 0.038 | -0.026 | 0.106 | 0.082 | -0.032 | 0.014 | -0.054 | -0.259 | -0.03 | -0.187 | 0.143 | -0.082 | 0.01 | -0.066 | – | – | –
c1cc(OCCN2CCCCC2)cc(-c2n[nH]c3ccc(-c4nnc[nH]4)cc23)c1 | 0.023 | -0.063 | -0.006 | -0.161 | 0.008 | 0.035 | -0.229 | 0.029 | -0.06 | -0.096 | -0.275 | -0.043 | 0.078 | -0.083 | -0.003 | 0.092 | 0.021 | – | – | –
NC(=O)Nc1cc(-c2cccc(F)c2)sc1C(=O)N[C@H]1CCCNC1 | -0.046 | -0.041 | 0.12 | -0.044 | -0.04 | 0.282 (active) | -0.108 | -0.042 | 0.07 | 0.016 | – | 0.007 | -0.008 | 0.123 | 0.061 | -0.028 | 0.076 | 0.003 | 0.015 | –
CS(=O)(=O)c1ccc(-c2cnc(N)c(C(=O)Nc3ccccc3)n2)cc1 | 0.034 | -0.035 | -0.036 | -0.072 | -0.045 | -0.127 | 0.026 | 0.023 | -0.014 | -0.037 | – | -0.022 | 0.019 | -0.231 | 0.021 | 0.066 | -0.013 | 0.025 | -0.06 | –
CN1CCC(CNc2ccc3ncc(-c4cccc(OC(F)(F)F)c4)n3n2)CC1 | -0.172 | -0.068 | -0.037 | 0.171 | -0.085 | 0.008 | 0.086 | 0.035 | -0.109 | -0.081 | 0.077 | – | 0.103 | 0.054 | -0.134 | 0.03 | 0.01 | – | -0.063 | –
CC(=O)c1cnc2ccc(-c3cc(Cl)c(O)c(Cl)c3)nc2c1N[C@H]1CC[C@H](CN(C)C)CC1 | 0.009 | -0.025 | 0.041 | 0.018 | 0.023 | -0.001 | 0.055 | -0.004 | -0.044 | -0.125 | -0.017 | -0.005 | -0.187 | – | -0.071 | 0.096 | 0.017 | – | -0.439 | -0.15
O=C(CCCCCCNC(=O)c1cnc(N(c2ccccc2)c2ccccc2Cl)nc1)NO [citarinostat] | 0.192 | 0 | -0.081 | -0.053 | 0.046 | 0.085 | -0.07 | -0.033 | 0.033 | -0.004 | 0.306 | 0.054 | -0.089 | -0.013 | 0.083 | -0.011 | -0.031 | – | – | –
CON(C)C(=O)N1N=C(c2cc(F)ccc2F)S[C@@]1(CCCN)c1ccccc1 [filanesib] | -0.006 | 0.073 | -0.111 | 0.183 | -0.001 | -0.084 | 0.067 | 0.012 | 0.024 | -0.045 | – | 0.019 | 0.181 | 0.152 | 0.049 | -0.101 | 0 | 0.025 | 0.051 | –
CC[C@@H]1C(=O)N(C)c2cnc(Nc3ccc(C(=O)NC4CCN(C)CC4)cc3OC)nc2N1C1CCCC1 | -0.032 | 0.052 | 0.058 | 0.104 | -0.027 | 0.017 | 0.202 | 0.015 | -0.018 | 0.029 | 0.328 | -0.041 | -0.017 | 0.037 | 0.047 | 0.069 | 0.022 | – | – | –
CNCc1ccc(-c2[nH]c3cc(F)cc4c3c2CCNC4=O)cc1 [rucaparib] | -0.271 | -0.012 | -0.241 (active) | 0.113 | 0.021 | -0.206 | 0.331 | 0.049 | -0.008 | -0.025 | 0 | -0.006 | 0.01 | 0.136 | -0.034 | -0.194 | -0.034 | – | – | –
O=C1NC(=NCc2cccs2)S/C1=C\c1ccc2ncccc2c1 | -0.016 | -0.015 | 0.077 | -0.007 | 0.01 | -0.063 | 0.113 | 0 | -0.028 | 0.007 | 0.019 | 0.087 | -0.051 | – | -0.025 | 0.07 | -0.059 | – | 0.117 | 0.102
Cc1cc(Nc2cc(CN3CCOCC3)c3nc(C)c(Cc4ccc(Cl)cc4F)n3n2)n[nH]1 [gandotinib] | -0.269 | 0.066 | -0.004 | 0.214 | 0.011 | -0.014 | 0.305 | 0.051 | 0.025 | -0.098 | 0.041 | – | 0.036 | 0.041 | -0.073 | 0.075 | 0.064 | – | -0.267 | –
Cc1ccc(NC(=O)c2cccc(C(C)(C)C#N)c2)cc1Nc1ccc2ncn(C)c(=O)c2c1 | -0.041 | -0.064 | 0.069 | 0.017 | 0.061 | 0.209 | -0.071 | -0.092 | -0.023 | 0.075 | – | -0.026 | 0.043 | -0.174 | -0.046 | 0.048 | 0.034 | -0.027 | -0.002 | –
C[C@H](Nc1ncnc2nc[nH]c12)c1cc2cccc(Cl)c2c(=O)n1-c1ccccc1 [duvelisib] | -0.154 | -0.063 | 0.032 | -0.038 | 0.046 | 0.014 | -0.096 | 0.021 | -0.146 | 0.108 | -0.107 | – | -0.031 | -0.078 | 0.073 | 0.065 | -0.02 | 0.05 | 0.038 | –
O=C1c2ccccc2-c2n[nH]c3cccc1c23 | -0.009 | -0.055 | -0.055 | -0.004 | -0.055 | 0.018 | 0.001 | -0.093 | -0.077 | 0.03 | 0.065 | 0.041 | 0.279 | – | 0.002 | 0.042 | -0.059 | – | 0.004 | 0.161
Nc1ccccc1NC(=O)c1ccc(CNC(=O)OCc2cccnc2)cc1 [entinostat] | 0.049 | -0.031 | -0.007 | -0.054 | -0.03 | 0.081 | -0.012 | -0.073 | -0.012 | 0.075 | – | -0.078 | -0.036 | 0 | -0.061 | -0.007 | -0.024 | -0.03 | -0.023 | –
